Experimental data as given in ChEMBL document CHEMBL3988442, “University of Dundee, Small-Polar-MMV Screening Library” (2021).
Hit rate of the full screen: of about 48,000 compounds, about 13,000 (27%) showed an effect of 50% or more. The list shows a part of the results.

System: Wolbachia pipientis
Assay: Anti-Wolbachia Cell-Based Screen
Format: functional
Set-up: scale not given: in the data most compounds retested in dose-response had high values
Details: 5 µM

Row | SMILES | Percent Effect [%]
1 | COCc1cccc(C(=O)N(C)Cc2ncc(C)c(OC)c2C)c1 | 6.137
2 | Cc1cc(C)cc(OCCNC(=O)C(C)Sc2nncn2C)c1 (stereo not given) | -3.054
3 | CC(C)c1noc(C(C)N2CCN(Cc3nc4ccccc4[nH]3)CC2)n1 (stereo not given) | -18.96
4 | Cc1cc(C)n(CC2CCCN2CCC(=O)Nc2cc(C)on2)n1 (stereo not given) | 109.3
5 | CCC1CN(Cc2ccccc2)CCN1Cc1nnc(C2CCC2)o1 (stereo not given) | 7.114
6 | CN(C)S(=O)(=O)N1C[C@@H](OCc2ccccn2)[C@H]2OCCC[C@H]21 | -8.506
7 | N#Cc1ccc(N2CCC3(CC2)CC(Oc2cccnc2)CO3)cc1.O=C(O)C(F)(F)F (stereo not given) | 18.7
8 | O=C(c1ccccc1)N1C[C@@H]2CC[C@H](C1)N(Cc1cc(F)ccc1Cl)C2 | -19.41
9 | CCc1nnc(Nc2cccc(C3CCN(CCO)CC3)n2)s1 | -9.2
10 | CCN(C)c1ccc(CNC(=O)CCn2cc(C)cn2)cc1F | -2.464
11 | CC(C)(C)C(O)CN1CCN(C(=O)c2cccc3ncccc23)CC1 (stereo not given) | 5.5
12 | Cn1c(CS(=O)(=O)Cc2ccc(Cl)cc2)cc(=O)n(C)c1=O | 5.826
13 | COCC(=O)N1C[C@H]2CC[C@@]3(N=C(c4ccccc4)NC3=O)[C@H]2C1 | -3.823
14 | CCc1ncc2c(n1)CN(Cc1nc3c(F)cccc3[nH]1)CC2 | -2.409
15 | Cc1nccc([C@@H]2C[C@@H]3CCN(S(=O)(=O)C4CC4)C[C@H]3O2)n1 | 103.3
16 | COc1ccc(S(=O)(=O)NCC(O)c2sccc2C)cc1Cl (stereo not given) | 7.194
17 | O=C(NCCc1ccccc1F)NCC(O)c1cccc(F)c1 (stereo not given) | 91.24
18 | O=C(C1CC1)N1CCN(C(=O)C2CC(=O)N(c3ccccc3Br)C2)CC1 (stereo not given) | 9.914
19 | N#Cc1ccc(OC2CCN(CC(=O)NCC(F)(F)F)CC2)cc1 | 6.533
20 | Cn1ncc2c(N[C@H]3CCCC[C@@H]3O)nc(C(C)(C)C)nc21 | 2.356
21 | Cc1nc(C)c(C)c(N2C[C@@H](CN3CCCN(C)CC3)[C@@H](CO)C2)n1 | 1.463
22 | CCC(Nc1nc(C)nc2onc(C)c12)c1cccs1 (stereo not given) | 84.62
23 | COCCN(CC(N)=O)CC1CCCN(C2Cc3ccccc3C2)C1 (stereo not given) | -0.9874
24 | CN(Cc1cccs1)C(=O)CN1CCCC(Cn2cncn2)C1 (stereo not given) | 104.7
25 | COCC1CN(CC2CC2)Cc2ncn(CC3CC3)c21 (stereo not given) | 123

Row | SMILES | Percent Effect [%]
26 | Cc1ccnc(N2CCC(=O)N(Cc3ccc(F)cc3)C(C(C)C)C2)n1 (stereo not given) | -3.35
27 | Cc1cc(N(Cc2cccs2)C2CC2)n2nc(C(F)(F)F)nc2n1 | 103
28 | CN(Cc1cccc(-n2cccn2)c1)Cc1c[nH]cn1 | 125
29 | CC(=O)NCCNC(=O)c1ccc(C)c(-n2cccc2)c1 | 112.1
30 | CCN(c1ccc(C(=O)N2CCCCCC2)cc1)S(=O)(=O)CC | 148.2
31 | CN(CCCNC(=O)NCc1ccncc1)CC(F)(F)F | -10.78
32 | O=C(NCC(O)c1ccc(F)c(F)c1)c1cccnc1O (stereo not given) | -2.059
33 | Cc1ccc(CN(Cc2ccncc2)C2CC(C)(C)NC(C)(C)C2)o1.O=C(O)CC(O)(CC(=O)O)C(=O)O | 117.7
34 | CCc1ccc(C(=O)O)cc1S(=O)(=O)Nc1ccc(F)c(C#N)c1 | 3.443
35 | COc1ccccc1CN1CCCC(n2cccn2)C1 (stereo not given) | -0.1221
36 | Cc1ccc(C(=O)NCCCN(C)S(C)(=O)=O)cc1-n1cccc1 | 108.6
37 | CCOCCn1nnc(C2(NC(=O)c3ccccc3)CCCC2)n1 | -1.903
38 | CC(=O)c1cc(CN2C[C@@H](NS(=O)(=O)N(C)C)[C@H](C(C)C)C2)cs1 | -2.035
39 | Cn1cc(C[C@H]2[C@H](N3CCOCC3)CCN2C(=O)c2ccc[nH]2)cn1 | -3.493
40 | Cc1cccc2c(CCNC(=O)NCC[S+](C)[O-])c[nH]c12 (stereo not given) | -10.94
41 | CC1CCCN(c2ccccc2OCC(=O)NC2CCOCC2)C1 (stereo not given) | 10.97
42 | CCC1CN(CC(=O)N2CCCC2)CCN1CCOC (stereo not given) | 124
43 | Cn1cc(C(=O)N2CCCC2c2ccc3c(c2)OCO3)ccc1=O (stereo not given) | 2.509
44 | O=C1CC[C@H]2CN(c3ncc(F)cn3)CC[C@H]2N1CCc1ccccn1 | -8.563
45 | c1ccc(Cc2nc(C3CC3)nn2-c2ccc3c(c2)OCCO3)nc1 | 5.106
46 | CN1CCN(Cc2n[nH]c(=O)n2CC2CCCCC2)CC1 | 12.01
47 | c1ccc2nc(N3CCCCC3)c(NCc3nnc4n3CCC4)nc2c1 | -16.15
48 | Cc1cc(C)n(CC2CCCCN2CC(=O)Nc2ccncc2)n1 (stereo not given) | 9.261
49 | O=C(Cc1ccc(O)c(Cl)c1)N1CCCCC1CCn1cccn1 (stereo not given) | -6.522
50 | N#Cc1c(SCCN2CCCCC2)sc2c(O)cc(O)nc12 | 98.27

Row | SMILES | Percent Effect [%]
51 | Cc1noc([C@]23COC[C@H]2CN(S(C)(=O)=O)C3)n1 | 1.796
52 | Cc1cnn(C2CN(Cc3nc(C(C)(C)C)no3)C2)c1 | -1.752
53 | CCNc1ncc(C(=O)NCCc2ccc(C)c(C)c2)cn1 | -6.077
54 | CC(C)S(=O)(=O)C(C)C(=O)NCc1ccccc1OCc1ccccc1 (stereo not given) | 96.24
55 | CCc1ccccc1CN1CC[C@@H](NC(=O)c2cccnc2)[C@H](O)C1 | -11.05
56 | COC(=O)c1sccc1S(=O)(=O)NCC1(O)CCOc2ccccc21 (stereo not given) | -4.679
57 | CN(C)c1cc(C(=O)N2CCCCC2CNS(C)(=O)=O)ccn1 (stereo not given) | 130
58 | O=C(Nc1ccc(-c2ccco2)cc1)C1CCCN(Cc2ccon2)C1 (stereo not given) | 13.81
59 | CCc1ccccc1C(=O)N1CCCC1CC(=O)c1cnn(C)c1 (stereo not given) | 88.86
60 | CCn1nc(C)cc1C(=O)NCc1noc(C(C)(C)C)n1 | 104.1
61 | COCc1cncc2c1CCN(C(=O)c1ccsc1)C2 | -1.861
62 | CNC(=O)C(C)(C)NC(=O)c1cc(COc2ccccc2OC)[nH]n1 | 6.418
63 | CS(=O)(=O)NCC1CCCCN1Cc1ccccc1C#N (stereo not given) | 1.848
64 | Fc1ccc(CN2CCCN(Cc3cscn3)CC2)cc1 | -1.277
65 | CCCc1nnnn1Cc1cn2c(C)cccc2n1 | -18.43
66 | O=C(CN1C(=O)CCNC1=O)N1CCC2(CCc3ccccc32)CC1 | -1.469
67 | CC(=O)N1CCc2nc(-c3ccc(F)cc3)nc(NC(C)C)c2CC1 | 94.36
68 | CCC1CCCCN1C(=O)CCn1cnc2sccc2c1=O (stereo not given) | 3.224
69 | O=C(CSc1ccc2c(c1)OCCO2)NS(=O)(=O)C1CCCCC1 | -3.835
70 | CC1CCN(CCCNS(=O)(=O)Cc2ccccc2F)CC1 | -5.574
71 | OCCn1cc(CN2CCN(CCOc3ccccc3)CC2)cn1 | -4.681
72 | CCCN1CCC(Nc2nc(CC)ns2)CC1 | -19.08
73 | CCOc1ncccc1Cn1cc(-c2cncnc2)nn1 | -4.97
74 | Cc1ccc(CC(=O)NCCCNS(C)(=O)=O)cc1 | 4.317
75 | Cc1cccc(C)c1-n1nnnc1C1(NCc2ccco2)CCCC1 | 75.79

Row | SMILES | Percent Effect [%]
76 | CN1CCCC(c2nnc3n2CCN(S(=O)(=O)c2ccccc2Cl)C3)C1 (stereo not given) | 97.31
77 | COCCN1CCN(C(C)C(=O)Nc2ccnn2C(C)C)CC1 (stereo not given) | -8.101
78 | c1cncc(CN2CCCCC2c2ccc(Nc3cnccn3)nc2)c1 (stereo not given) | 73.84
79 | CCOCCN1CCN(CCCc2nnnn2-c2ccccc2)CC1 | -8.911
80 | Cn1cc(C(=O)N2CC[C@@H]3[C@@H]2CCN3c2ncc(F)cn2)cn1.O=C(O)C(F)(F)F | 3.256
81 | Cc1ccc(-c2nnc(CN3CCOCC(CO)C3)o2)n1C (stereo not given) | -20.97
82 | Cc1ccc(-n2nnc(C(=O)NCCS(N)(=O)=O)c2C2CC2)cc1 | 2.856
83 | CC(C)c1noc(CCCC(=O)N2CCC(Cc3cccnc3)CC2)n1 | -13.45
84 | O=C(NCCc1cccs1)[C@]12COC[C@H]1CN(Cc1ccncc1)C2.O=C(O)C(F)(F)F.O=C(O)C(F)(F)F | -23.54
85 | COCCN1CCC(CN(CC2CCCO2)C(=O)C2CCOCC2)CC1 (stereo not given) | 95.06
86 | CCN1CCN(C(=O)c2cnc3c(cnn3C3CCCC3)c2)CC1 | 83.11
87 | CCCn1cc(C(=O)n2nc(C)cc2C)c(S(=O)(=O)N2CCSCC2)n1 | -15.72
88 | CC(C)(C)CN1CCC[C@H]1c1nc(-c2cncnc2N)no1 | -5.651
89 | N#Cc1cc(NC(=O)c2ccccn2)ccc1N1CCC(O)CC1 | -12.43
90 | CC(C)c1cc(CN(C)C(=O)C(C)N2CCc3ccccc3C2)no1 (stereo not given) | 103.9
91 | Cc1cnc2n(c1=O)C(CC(=O)NCc1cc(-c3cccs3)on1)CS2 (stereo not given) | -18.75
92 | Cc1ncc(CN(C)C2CCCN(Cc3noc(C4CC4)n3)C2)s1 (stereo not given) | 1.76
93 | CCCNC(=O)c1cnc(N(C)C)nc1COC | 7.705
94 | Cc1occc1C(=O)N1CCCC1c1ccc(C(=O)N2CCOCC2)s1 (stereo not given) | 1.721
95 | CC(c1nccs1)N(C)Cc1ccc(CCC(C)(C)O)cc1 (stereo not given) | -1.522
96 | CCCS(=O)(=O)CC(=O)Nc1ccsc1 | -10.7
97 | O=C(O)c1cccc(N2C[C@H](NC(=O)C3CCOCC3)[C@@H](C3CC3)C2)n1 | -12.83
98 | Cc1cc(CN(C)C2CCCN(c3cccnn3)C2)on1 (stereo not given) | -2.461
99 | O=C1CCC2(CCCN(C(=O)Cc3cccs3)C2)N1 (stereo not given) | -20.18
100 | C[C@@H]1CN(Cc2ccc(-c3ccncc3)cc2F)CC(C(N)=O)O1 (stereo not given in full) | -2.76
